Screening results as filed in PubChem BioAssay.
Marburg entry inh – qHTS for inhibitors of binding or entry into cells for Marburg Virus; Marburg virus pseudotyped entry inhibition, cell reporter; Potency, µM (highest dose often 37.8 µM), usual class: inhibitors; hit rate 1.8% among 300,000; calls by dose curve; tested in HEK293 cells
VACV Venus inh – qHTS for Stage-Specific Inhibitors of Vaccinia Orthopoxvirus: Venus Reporter Primary qHTS; Vaccinia virus Venus reporter expression, fluorescence; Potency, µM (doses to about 36.5 µM), usual class: inhibitors; hit rate 0.46% among 330,000; AID 720580, 2013; calls by dose curve; tested in A549 cells; note: nearly all actives have a fitted effect of over 30% in size
FMDV inh – High Throughput Screening for Foot and Mouth Disease Virus Antivirals | FMDV antiviral cell-based qHTS | Potency, µM (doses to about 57.9 µM), most hits filed as inhibitors | hit rate 1.2% among 410,000 | AID 1159524, 2015; calls by dose curve; tested in HEK293T cells; note: read-out not given here; nearly all actives have a fitted effect of over 45% in size
VACV mCherry inh – qHTS for Stage-Specific Inhibitors of Vaccinia Orthopoxvirus: mCherry Reporter Primary qHTS | Vaccinia virus mCherry reporter infection, fluorescence | Potency, µM (series often up to 36.5 µM), actives largely listed as inhibitors | hit rate 0.63% among 310,000; calls by dose curve; tested in A549 cells; note: nearly all actives have a fitted effect of over 35% in size
LASV entry inh – qHTS for Inhibitors of binding or entry into cells for Lassa Virus; Potency, µM (doses to about 37.9 µM), usual class: inhibitors; Lassa virus pseudotype entry inhibition, cell reporter; hit rate 1.2% among 300,000; AID 540256, 2011; calls by dose curve; tested in HEK293 cells; note: nearly all actives have a fitted effect of over 50% in size
HCV inhibitor – qHTS Assay for Inhibitors of Hepatitis C Virus (HCV). Huh7.5.1 HCVcc-Cre infection, luciferase reporter, 44 h. Potency, µM (top dose mostly 41.8 µM), hits mostly inhibitors. hit rate 3.4% among 340,000. AID 651820, 2012; active = well fitted inhibition curve with a large enough effect; inconclusive = small, poorly fitted or top-dose-only effect, or another doubt; inactive = no such curve, though single readings can be large or run the other way
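Seed cells (1,000/well) for 4 h; treat with compound and infect with HCVcc-Cre, moi about 0.5. Incubate 44 h, then detect luciferase activity.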
Of the large screens only hits and unclear results are named; the others gave an inactive call; ! = not confirmed by another sample. Compounds with a hit are over-represented: about 5.3% of the library has one in this group of screens.

CCOC(=O)C1=C(C)NC(C)=C(C(=O)OC)C1c1cccc([N+](=O)[O-])c1 (centres undefined)	Marburg entry inh 2.5µM!, LASV entry inh inconclusive, HCV inhibitor inconclusive
Cc1nc2nc(-c3ccccc3)cn2nc1C	Marburg entry inh inconclusive, LASV entry inh 12µM (no result: FMDV inh)
CC(C)C(=O)NC(c1cccc([N+](=O)[O-])c1)c1c(O)ccc2ccccc12 (centres undefined)	none
Cc1cc(C)cc(OCC(=O)Nc2ccc(Cl)c(-c3nc4ncccc4o3)c2)c1	none (no result: HCV inhibitor)
COc1ccccc1NS(=O)(=O)c1ccc(C(=O)N2CCN(c3ccccn3)CC2)cc1	Marburg entry inh inconclusive, FMDV inh inconclusive, VACV mCherry inh inconclusive, HCV inhibitor 11µM
CN(C1=C(N2CCCCC2)C(=O)c2ccccc2C1=O)c1ccccc1	Marburg entry inh inconclusive, LASV entry inh inconclusive, HCV inhibitor 13µM (no result: FMDV inh)
Cc1c(C(=O)NCCNc2ncc(C(F)(F)F)cc2Cl)cccc1[N+](=O)[O-]	LASV entry inh inconclusive, HCV inhibitor 11µM
O=C(NCC1OCCc2ccccc21)c1ccc(NC(=O)c2ccc(Cl)cc2)cc1 (centres undefined)	VACV Venus inh inconclusive, VACV mCherry inh inconclusive, LASV entry inh inconclusive, HCV inhibitor 4.5µM
O=C(CNc1cccc2ccccc12)N/N=C/c1ccc([N+](=O)[O-])o1	Marburg entry inh inconclusive, LASV entry inh inconclusive, HCV inhibitor 10µM (no result: VACV Venus inh, VACV mCherry inh)
Cc1cc(C)c2c(C)c(C(=O)NCc3ccncc3)oc2c1	HCV inhibitor 2µM (no result: VACV Venus inh, VACV mCherry inh)
COc1ccc(-n2cccc2/C=C2/NC(=O)N(c3cccc(Cl)c3)C2=O)cc1	none
Cc1ccccc1CN1CCC(Oc2ccc(C(=O)N3CCCC3)cc2)CC1	none
COc1ccc(C(=O)C2CCCN(Cc3cccc(C)n3)C2)c(OC)c1 (centres undefined)	Marburg entry inh inconclusive, LASV entry inh inconclusive, HCV inhibitor inconclusive
COc1ccc(C(=O)O/N=C(\N)Cc2cccs2)cc1OC	Marburg entry inh inconclusive, LASV entry inh 1.8µM, HCV inhibitor inconclusive
COCc1c(C(=O)N2CC3CCC2C3)cnn1-c1nccc(-c2ccccc2OC)n1 (centres undefined)	none (no result: Marburg entry inh, LASV entry inh, HCV inhibitor)
CN(C)CC1CCC/C(=C\c2ccc(OC(=O)c3ccc(Cl)cc3)cc2)C1=O (centres undefined)	Marburg entry inh inconclusive, VACV Venus inh inconclusive, FMDV inh inconclusive, LASV entry inh inconclusive, HCV inhibitor 11.2µM
COC(=O)C[C@H]1C[C@H]2c3cc(NC(=O)C4CCOCC4)ccc3O[C@H]2[C@@H](CO)O1	none (no result: Marburg entry inh, LASV entry inh, HCV inhibitor)
O=C(NC(C(=O)N/N=C/c1ccncc1)c1n[nH]c(=O)c2ccccc12)c1ccccc1 (centres undefined)	none
C/C(Cn1cnc([N+](=O)[O-])n1)=N\NC(=O)c1ccccc1	none
CC(C)CO/N=C1\C[C@@H](O)[C@@H](O)[C@@H]2[C@@H]3C(=O)N(C4CCCCC4)C(=O)[C@@H]3CC[C@@H]12	none (no result: VACV Venus inh, FMDV inh, VACV mCherry inh, LASV entry inh, HCV inhibitor)
Cc1cc(C(=O)Nc2ccc(Cl)cc2)c2ccccc2n1	none
Cc1ccccc1N1CCN(C2CCCN(C(=O)c3cn4cccc(C)c4n3)C2)CC1 (centres undefined)	FMDV inh 45µM, HCV inhibitor 11µM (no result: Marburg entry inh, VACV Venus inh, VACV mCherry inh, LASV entry inh)
O=C(NCCc1nc(-c2ccccc2)cs1)c1ccc(Br)cc1	FMDV inh inconclusive, VACV mCherry inh inconclusive, HCV inhibitor 11µM
NS(=O)(=O)c1ccc(CCNC(=O)Nc2ccc(Cl)c(Cl)c2)cc1	Marburg entry inh inconclusive, FMDV inh 25µM, HCV inhibitor inconclusive (no result: VACV Venus inh, VACV mCherry inh)
CCc1ccc(NC(=O)CSc2nc3c(sc4ccccc43)c(=O)n2CCCOC(C)C)cc1	LASV entry inh inconclusive (no result: Marburg entry inh, HCV inhibitor)
CCCCN1C(=O)C(=O)N(CC(=O)c2cc(C)n(-c3cc(C)on3)c2C)C1=O	none (no result: Marburg entry inh, VACV Venus inh, VACV mCherry inh, LASV entry inh)
Cc1cc(CN(C)C(=O)c2ccc(OC3CCN(CCc4ccccc4)CC3)cc2)on1	Marburg entry inh 3.16µM
Oc1ccc2ccccc2c1C=Nc1ccccc1-c1nc2ccccc2[nH]1	Marburg entry inh inconclusive, VACV mCherry inh inconclusive, LASV entry inh inconclusive, HCV inhibitor 11µM
COc1ccc2[nH]cc(CCNc3ncncc3-c3ccccc3Cl)c2c1	FMDV inh 35µM (no result: Marburg entry inh, VACV Venus inh, VACV mCherry inh, LASV entry inh, HCV inhibitor)
